{"source": "PubChem BioAssay AID463173", "about": "(ICCB-Longwood Screening Facility, Harvard Medical School, 2010)", "note": "Among all 52,000 compounds or so, about 4,300 (8.3%) were called active. What follows is part of a selection rich in actives, with near analogues and random picks from the rest. Unmarked numbers belong to inactive results. Rule as the data show it: active = survival mostly below about 52% (no sharp cut-off); inactive = mostly above about 56%.", "data": [{"system": "DeltatarO mutant", "assay": "growth inhibition of S. aureus wild type versus tarO mutant, primary screen, teichoic acid synthesis inhibitors, RN4220, OD600 (AID 463173)", "details": "OD600, 18 h, hits give low values, screened at 18.75 µg/mL (by protocol)", "values": [{"smiles": "COc1ccc(-c2cc(C(=O)O)n(Cc3ccccc3)n2)cc1", "survival": "76%"}, {"smiles": "CC(=O)c1cccc(NC(=O)c2cc3c(s2)-c2c(C)cccc2OC3)c1", "survival": "120%"}, {"smiles": "O=C(COc1ccccc1F)Nc1ccc2nc(SCC(=O)N3CCOCC3)sc2c1", "survival": "79%"}, {"smiles": "Cc1ccc(O)c(NC(=O)CCSc2nc(-c3ccco3)cc(C(F)(F)F)n2)c1", "survival": "28% (active)"}, {"smiles": "N#CC1=C(N)Oc2c(c(=O)oc3ccccc23)C12C(=O)Nc1ccccc12", "note": "(stereo not drawn)", "survival": "102%"}, {"smiles": "O=C1N(Cc2ccccc2Cl)c2ccccc2C1(O)c1c[nH]c2ccccc12", "note": "(stereo not drawn)", "survival": "64%"}, {"smiles": "CCS(=O)(=O)c1ncc(N(Cc2cccc(F)c2)Cc2ccco2)c(C(=O)Nc2ccccc2Cl)n1", "survival": "64%"}, {"smiles": "CCc1ccc(NCc2cc3cc4c(cc3n(CC(=O)Nc3ccc(Cl)cc3)c2=O)OCO4)cc1", "survival": "135%"}, {"smiles": "COc1cccc(C(=O)CN2CCN(S(=O)(=O)c3ccc(Cl)cc3)CC2)c1", "survival": "74%"}, {"smiles": "COC(=O)c1cc2occc2n1Cc1ccc(F)cc1Cl", "survival": "30% (active)"}, {"smiles": "Cc1ccc(Cl)cc1N1CCN(CCNC(=O)Nc2ccc(Cl)cc2)CC1", "survival": "-4% (active)"}, {"smiles": "Cc1cccc(C)c1NC(=O)c1cc2sccc2n1Cc1ccc(F)cc1", "survival": "96%"}, {"smiles": "CCCSc1nc2sc3c(c2c(=O)n1-c1cccc(Br)c1)CC(C)(C)OC3", "survival": "61%"}, {"smiles": "CCOC(=O)COc1ccccc1C1C(C(=O)OC)=C(C)NC2=C1C(=O)c1ccccc12", "note": "(stereo not drawn)", "survival": "39% (active)"}, {"smiles": "CCn1c(N2CCN(C(=O)Nc3ccc(Cl)c(C(F)(F)F)c3)CC2)nc2ccccc21", "survival": "0% (active)"}, {"smiles": "CN1CCSc2ccc(C(=O)NCc3ccccc3F)cc21", "survival": "134%"}, {"smiles": "COC(=O)CNC(=O)N1CCN(S(=O)(=O)c2ccc3c(ccn3C)c2)CC1", "survival": "87%"}, {"smiles": "CCOCCCn1c(SCC(=O)Nc2ccc(OC)cc2OC)nc2ccccc2c1=O", "survival": "89%"}, {"smiles": "Cc1oc(-c2cccc(Cl)c2)nc1CSc1nncn2c1cc1occc12", "survival": "103%"}, {"smiles": "N#CCCn1cc(CO)c(-c2ccccc2)n1", "survival": "95%"}, {"smiles": "Cc1ccc2c(c1)cc1c(=O)n(CC(=O)N3CCCCC3)nc(C)n12", "survival": "90%"}, {"smiles": "Cc1nc2c(C(=O)NCc3ccccc3Cl)cnn2c(C)c1Cc1ccccc1", "survival": "79%"}, {"smiles": "CCCCC(=O)OC1=C(C(=O)c2ccccc2)N(CC)S(=O)(=O)c2ccccc21", "survival": "52%"}, {"smiles": "Cc1c(C(=O)Nc2cccc(Cl)c2)oc2ccc(S(=O)(=O)N(C)C3CCCCC3)cc12", "survival": "71%"}, {"smiles": "Cc1ccc(C(=O)Nc2nc3nc(C)cc(=O)n3[nH]2)cc1", "survival": "91%"}, {"smiles": "O=C(NCCc1ccc(Cl)cc1)c1ccc2c(c1)N(Cc1ccccc1)CCS2", "survival": "102%"}, {"smiles": "Cc1cc(S(=O)(=O)NCC(c2ccco2)S(=O)(=O)c2cccs2)ccc1F", "note": "(stereo not drawn)", "survival": "101%"}, {"smiles": "COc1ccc(NC(=O)[C@@H](c2ccccc2)N2Cc3ccccc3C2=O)cc1OC", "survival": "62%"}, {"smiles": "Cc1ccc(C)c(NC(=O)CCn2cnnn2)c1", "survival": "148%"}, {"smiles": "COc1cccc(-c2cc(C(=O)Nc3c(C)nn(Cc4ccccc4Cl)c3C)no2)c1", "survival": "34% (active)"}, {"smiles": "N#Cc1ccc(NC2=NS(=O)(=O)c3ccccc32)cc1", "survival": "68%"}, {"smiles": "CCCNC(=O)C1CCN(Cc2cc3ccccc3n2Cc2ccccc2)CC1", "survival": "87%"}, {"smiles": "CCOC(=O)c1cc2occc2n1CCc1ccccc1", "survival": "101%"}, {"smiles": "CCCCNC(=O)c1cnn2c(C)c(Cc3c(F)cccc3Cl)c(C)nc12", "survival": "135%"}, {"smiles": "O=C(/C=C/c1ccccc1)N1CCCC1=O", "survival": "94%"}, {"smiles": "CCOc1ccc(OCC)c(NS(=O)(=O)c2c(C(=O)N3CCC(C)CC3)c(C)n(C)c2C)c1", "survival": "8% (active)"}, {"smiles": "O=C(NCCc1ccccc1)C1CCC(CNS(=O)(=O)c2ccccc2)CC1", "note": "(stereo not drawn)", "survival": "91%"}, {"smiles": "Nc1nn(-c2ccccc2)nc1C(=O)OCc1ccc(Cl)cc1", "survival": "44% (active)"}, {"smiles": "O=C(CCNS(=O)(=O)c1ccc2c(c1)CCCC(=O)N2)NCc1ccccc1Cl", "survival": "87%"}, {"smiles": "Cc1ccc(NC(=O)CN(C)S(=O)(=O)c2ccc3c(c2)CCC(=O)N3)c(C)c1", "survival": "85%"}, {"smiles": "CCOC(=O)N1CCN(C(=O)CN(c2cc(C)ccc2OC)S(=O)(=O)c2ccc(C)cc2)CC1", "survival": "87%"}, {"smiles": "CN(C(=O)C(=O)Nc1ccc2nc3n(c(=O)c2c1)CCCCC3)c1cccc(C(F)(F)F)c1", "survival": "76%"}, {"smiles": "O=C(CSC1=NC(=O)C(c2ccccc2)C(=O)N1)Nc1nncs1", "note": "(stereo not drawn)", "survival": "70%"}, {"smiles": "O=C(Nc1ccccc1-c1nc2ccccc2s1)c1cc(Cl)cc(Cl)c1", "survival": "84%"}, {"smiles": "O=C(c1cccs1)c1cn(CCOc2ccccc2F)c2ccccc12", "survival": "104%"}, {"smiles": "CCc1ccc(NC(=O)CC2C(=O)N(c3cccc(C)c3)C(=O)N2Cc2ccco2)cc1", "note": "(stereo not drawn)", "survival": "118%"}, {"smiles": "CCOC(=O)c1cc2c(=O)n3ccccc3nc2n(CCCOC)c1=NC(=O)C(C)Oc1ccccc1", "note": "(stereo not drawn)", "survival": "48% (active)"}, {"smiles": "COC(=O)c1cccnc1-n1c(=O)c2cccnc2n(CC(=O)Nc2c(C)cc(C)cc2C)c1=O", "survival": "82%"}, {"smiles": "CCOc1ccc(NC(=O)c2c(NC(=O)c3ccco3)sc3c2CCC(C(C)(C)C)C3)cc1", "note": "(stereo not drawn)", "survival": "68%"}, {"smiles": "CCCCc1nc2ccccc2c(C(=O)O)c1C", "survival": "75%"}, {"smiles": "CCc1ccccc1NS(=O)(=O)c1ccc2[nH]cc(C(=O)N(CC(C)C)CC(C)C)c(=O)c2c1", "survival": "84%"}, {"smiles": "COc1ccc(Nc2ncc(C(=O)N3CCN(c4cccc(Cl)c4)CC3)c3ccccc23)cc1", "survival": "62%"}, {"smiles": "CCOC(=O)c1c(-c2ccccc2)oc2cc(Br)c(OCc3ccccc3)cc12", "survival": "36% (active)"}, {"smiles": "Cc1cccc(N2CCN(C(=O)CN3C(=O)CSc4c3c(C)nn4-c3ccccc3)CC2)c1C", "survival": "83%"}, {"smiles": "COc1ccc(-c2ccc(-c3noc(-c4cc(OC)cc(OC)c4)n3)c(OC)n2)cc1", "survival": "45%"}, {"smiles": "CCc1ccc(C2c3c(-c4ccccc4O)n[nH]c3C(=O)N2Cc2ccncc2)cc1", "note": "(stereo not drawn)", "survival": "22% (active)"}, {"smiles": "COc1ccc(C(=O)Nc2nc3nc(C)c(Cl)c(=O)n3[nH]2)cc1", "survival": "100%"}, {"smiles": "CCC(C)(C)n1nnnc1CN(Cc1ccc(Cl)cc1)CC1CCCO1", "note": "(stereo not drawn)", "survival": "76%"}, {"smiles": "COC(=O)c1ccc(Nc2cc(=O)[nH]c(=O)[nH]2)cc1", "survival": "79%"}, {"smiles": "CCOc1ccccc1C(=O)Nc1cc(-c2nc3cccnc3s2)ccc1C", "survival": "37% (active)"}, {"smiles": "CCOc1ccc(C(C(=O)NC2CCCC2)N(Cc2ccco2)C(=O)Cn2nnc3ccccc32)cc1OC", "note": "(stereo not drawn)", "survival": "110%"}, {"smiles": "Cc1ccc(CNc2nc3ccccc3c3nc(-c4cccc(C)c4)nn23)cc1", "survival": "18% (active)"}, {"smiles": "Cc1ccc(S(=O)(=O)N2CCCc3cc(NC(=O)c4cccc(Cl)c4)ccc32)cc1", "survival": "87%"}]}]}
